Results: PubChem BioAssay (EPA / NIEHS)
Inconclusive results are not listed. The source made the active and inactive calls. How the source made its calls, unless noted: active means hit-call score of the fitted dose curve at least 0.9, where 1 is the maximum; inactive means score below 0.9.

Experiments:
[1] = target: Paired box protein Pax-6 (Homo sapiens) (UniProt P26367); test: ATG_Pax6_CIS: Attagene CIS-FACTORIAL HepG2 Assay for human Paired Box 6 (PAX6) (AID 2282956); conditions: HepG2 CIS-FACTORIAL PAX6 reporter transcription, RNA readout; actives raise or lower the signal
Sequence of Paired box protein Pax-6 (Homo sapiens) (P26367 whole entry, looked up): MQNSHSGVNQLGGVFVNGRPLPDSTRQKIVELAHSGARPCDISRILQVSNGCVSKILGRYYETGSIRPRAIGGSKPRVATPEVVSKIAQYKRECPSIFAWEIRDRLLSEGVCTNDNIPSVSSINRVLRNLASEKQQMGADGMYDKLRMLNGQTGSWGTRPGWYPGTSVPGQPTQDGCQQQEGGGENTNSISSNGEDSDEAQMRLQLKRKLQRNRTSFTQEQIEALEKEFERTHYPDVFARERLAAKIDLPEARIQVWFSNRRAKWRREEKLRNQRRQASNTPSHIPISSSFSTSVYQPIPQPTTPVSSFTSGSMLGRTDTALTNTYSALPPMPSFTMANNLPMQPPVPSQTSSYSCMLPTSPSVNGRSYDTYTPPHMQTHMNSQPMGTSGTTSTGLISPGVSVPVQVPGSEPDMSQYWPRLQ
Method in brief: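 Read-out is reporter transcript level, measured by RT-PCR with fluorescent primer extension and capillary electrophoresis after 24 h dosing of transfected HepG2 cells. Activity in either direction fitted relative to DMSO control.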

[2] = ATG_PXRE_CIS: Attagene CIS-FACTORIAL HepG2 Assay for human Pregnane X Receptor Element (PXRE) (AID 2282957); conditions: HepG2 Attagene CIS-FACTORIAL PXRE reporter, mRNA; actives raise or lower the signal
Method in brief: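 Using HepG2 transfected with multiple reporter transcription units, endogenous factor-driven transcription was scored as reporter mRNA after 24 h exposure.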

[3] = ATG_RORE_CIS: Attagene CIS-FACTORIAL HepG2 Assay for human RAR-related Orphan Receptor Element (RORE) (AID 2282959); conditions: HepG2 Attagene cis-factorial RORE reporter, mRNA; actives raise or lower the signal
Method in brief: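 Transiently transfected HepG2 reporter cells were treated 24 h. Reporter transcripts were detected by RT-PCR and capillary electrophoresis, with bidirectional fitting against DMSO.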

[4] = ATG_Sox_CIS: Attagene CIS-FACTORIAL HepG2 Assay for human SRY-box transcription factor (SOX) (AID 2282960); conditions: HepG2 Attagene cis-factorial SOX reporter, mRNA; actives raise or lower the signal
Method in brief: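 Gain- or loss-of-signal endpoint, fitted bidirectionally with DMSO as negative control. Based on reporter mRNA from transfected HepG2 cells harvested 24 h post-treatment and quantified via RT-PCR and capillary electrophoresis.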

[5] = target: Transcription factor Sp1 (Homo sapiens) (UniProt P08047); test: ATG_Sp1_CIS: Attagene CIS-FACTORIAL HepG2 Assay for human Specificity Protein 1 (Sp1) (AID 2282961); conditions: HepG2 Sp1 cis-reporter transcription, actives raise or lower the signal
Sequence of Transcription factor Sp1 (Homo sapiens) (P08047 whole entry, looked up, the tested form may be a part): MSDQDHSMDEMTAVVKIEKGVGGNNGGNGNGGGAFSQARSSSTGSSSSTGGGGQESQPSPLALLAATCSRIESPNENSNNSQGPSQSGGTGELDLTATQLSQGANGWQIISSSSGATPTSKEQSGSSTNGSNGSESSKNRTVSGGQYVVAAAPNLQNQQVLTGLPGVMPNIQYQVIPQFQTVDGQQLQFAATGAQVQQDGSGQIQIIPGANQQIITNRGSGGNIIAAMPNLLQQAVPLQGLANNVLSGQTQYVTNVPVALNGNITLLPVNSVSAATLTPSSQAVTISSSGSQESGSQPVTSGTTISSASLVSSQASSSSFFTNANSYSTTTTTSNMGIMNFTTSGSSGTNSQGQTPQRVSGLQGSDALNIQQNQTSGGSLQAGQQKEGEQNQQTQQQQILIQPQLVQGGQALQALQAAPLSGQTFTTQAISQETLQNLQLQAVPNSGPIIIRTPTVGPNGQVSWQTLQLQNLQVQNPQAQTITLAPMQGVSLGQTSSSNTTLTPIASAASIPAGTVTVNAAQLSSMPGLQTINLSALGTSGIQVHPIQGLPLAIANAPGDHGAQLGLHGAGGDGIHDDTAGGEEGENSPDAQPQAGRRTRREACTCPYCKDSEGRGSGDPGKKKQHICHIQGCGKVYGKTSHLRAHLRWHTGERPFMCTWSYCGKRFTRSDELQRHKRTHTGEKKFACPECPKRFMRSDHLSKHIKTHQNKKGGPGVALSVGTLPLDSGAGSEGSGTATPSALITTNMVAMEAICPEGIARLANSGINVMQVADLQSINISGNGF
Method in brief: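 Endpoint reflects endogenous Sp1 transcriptional activity, not an exogenous fusion protein: HepG2 cells with transfected cis-regulated reporters, 24 h dosing, RT-PCR/capillary electrophoresis mRNA read-out, DMSO-normalised bidirectional fit.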

[6] = ATG_SREBP_CIS: Attagene CIS-FACTORIAL HepG2 Assay for human Sterol Regulatory Element Binding (SREBP) (AID 2282962); conditions: HepG2 Attagene cis-factorial SREBP reporter, mRNA; actives raise or lower the signal
Method in brief: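 Endogenous SREBP activity read as cis-element-driven reporter transcript in transiently transfected HepG2, 24 h post-dosing; quantified via RT-PCR plus capillary electrophoresis of fluorescent fragments. Gain or loss of signal fitted relative to DMSO baseline.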

[7] = target: Signal transducer and activator of transcription 3 (Homo sapiens) (UniProt P40763); test: ATG_STAT3_CIS: Attagene CIS-FACTORIAL HepG2 Assay for human Signal Transducer and Activator of Transcription 3 (STAT3) (AID 2282963); conditions: HepG2, Attagene cis-factorial STAT3 reporter transcription; actives raise or lower the signal
Sequence of Signal transducer and activator of transcription 3 (Homo sapiens) (P40763 whole entry, looked up): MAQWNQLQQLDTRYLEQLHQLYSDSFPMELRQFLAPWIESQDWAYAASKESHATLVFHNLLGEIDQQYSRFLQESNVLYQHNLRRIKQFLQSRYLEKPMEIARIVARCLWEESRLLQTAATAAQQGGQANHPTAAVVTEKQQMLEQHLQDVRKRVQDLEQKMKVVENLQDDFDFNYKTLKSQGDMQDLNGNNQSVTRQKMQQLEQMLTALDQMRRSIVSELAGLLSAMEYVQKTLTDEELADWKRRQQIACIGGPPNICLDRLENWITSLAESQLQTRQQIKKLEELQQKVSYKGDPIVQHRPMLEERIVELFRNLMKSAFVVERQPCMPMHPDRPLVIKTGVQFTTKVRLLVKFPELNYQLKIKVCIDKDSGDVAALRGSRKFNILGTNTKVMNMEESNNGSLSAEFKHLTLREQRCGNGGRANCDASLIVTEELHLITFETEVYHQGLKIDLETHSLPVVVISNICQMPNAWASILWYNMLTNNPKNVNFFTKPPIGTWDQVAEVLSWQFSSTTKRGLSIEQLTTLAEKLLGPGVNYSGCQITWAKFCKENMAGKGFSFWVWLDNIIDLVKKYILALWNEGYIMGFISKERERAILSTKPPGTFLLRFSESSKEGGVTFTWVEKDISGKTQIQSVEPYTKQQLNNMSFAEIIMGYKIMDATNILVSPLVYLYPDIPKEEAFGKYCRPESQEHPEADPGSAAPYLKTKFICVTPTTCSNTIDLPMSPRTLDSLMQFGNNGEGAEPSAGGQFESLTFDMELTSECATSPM
Method in brief: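 Readout is reporter transcript quantified by RT-PCR and capillary electrophoresis, with 6-FAM primer extension and HpaI digestion. Total RNA is taken 24 h after dosing transiently transfected HepG2 carrying cis-regulated reporter units. Bidirectional fit against DMSO.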

[8] = ATG_TA_CIS: Attagene CIS-FACTORIAL HepG2 Assay for human TA Basal Promoter (AID 2282964); conditions: HepG2 Attagene CIS-factorial TA basal promoter reporter; actives raise or lower the signal
Method in brief: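 Cis-factorial format in HepG2: reporters report endogenous factors, not chimeric Gal4 fusions. After 24 h treatment, reporter transcripts were measured by RT-PCR-capillary electrophoresis fluorescence, analysed bidirectionally versus DMSO.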

[9] = ATG_TCF_b_cat_CIS: Attagene CIS-FACTORIAL HepG2 Assay for human T-Cell-Factor with beta-catenin (TCF/b-cat) (AID 2282965); conditions: HepG2 TCF/beta-catenin cis-reporter transcription, actives raise or lower the signal
Method in brief: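 Endogenous transcription factor activity is captured through cis-promoter reporter constructs transiently introduced into human HepG2 liver cells. Induced reporter mRNA is measured after 24 h and fitted bidirectionally relative to DMSO.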

[10] = ATG_TAL_CIS: Attagene CIS-FACTORIAL HepG2 Assay for human TAL Basal Promoter (AID 2282966); conditions: HepG2 Attagene cis-factorial TAL promoter reporter; actives raise or lower the signal;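 further: background control endpoint measuring basal TAL promoter reporter mRNA not a specific factor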
Method in brief: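 After 24 hours of chemical exposure, transfected HepG2 cells yielded RNA that was converted to 6-FAM-labelled, HpaI-digested reporter fragments for capillary electrophoresis. Values derive from bidirectional fitting against DMSO controls.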

[11] = ATG_TGFb_CIS: Attagene CIS-FACTORIAL HepG2 Assay for human Transforming Growth Factor (TGF) (AID 2282967); conditions: HepG2 Attagene CIS TGFb reporter, mRNA transcription; actives raise or lower the signal
Method in brief: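 Multiplexed cis-reporter HepG2 system, 24 h treatment; mRNA induction read by fluorescence after RT-PCR and CE; DMSO negative control, bidirectional curve fitting.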

[12] = ATG_VDRE_CIS: Attagene CIS-FACTORIAL HepG2 Assay for human Vitamin D Receptor Element (VDRE) (AID 2282968); conditions: HepG2 VDRE cis-reporter transcription, actives raise or lower the signal
Method in brief: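 Readout is VDRE-driven reporter mRNA reflecting endogenous factor activity in human HepG2 cells, sampled 24 h post-dose. Quantification used labelled RT-PCR products separated by capillary electrophoresis; bidirectional analysis relative to DMSO.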

[13] = target: Nuclear receptor subfamily 1 group I member 3 (Homo sapiens) (UniProt Q14994); test: ATG_CAR_TRANS: Attagene TRANS-FACTORIAL HepG2 Assay for human Constitutive Androstane Receptor (CAR) (AID 2282969; active means hit-call score of the fitted dose curve at least 0.9, where 1 is the maximum;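 further: activators raise reporter mRNA above DMSO so AC50 marks induction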); conditions: HepG2 Attagene TRANS-FACTORIAL CAR reporter
Sequence of Nuclear receptor subfamily 1 group I member 3 (Homo sapiens) (Q14994 whole entry, looked up, the tested form may be a part): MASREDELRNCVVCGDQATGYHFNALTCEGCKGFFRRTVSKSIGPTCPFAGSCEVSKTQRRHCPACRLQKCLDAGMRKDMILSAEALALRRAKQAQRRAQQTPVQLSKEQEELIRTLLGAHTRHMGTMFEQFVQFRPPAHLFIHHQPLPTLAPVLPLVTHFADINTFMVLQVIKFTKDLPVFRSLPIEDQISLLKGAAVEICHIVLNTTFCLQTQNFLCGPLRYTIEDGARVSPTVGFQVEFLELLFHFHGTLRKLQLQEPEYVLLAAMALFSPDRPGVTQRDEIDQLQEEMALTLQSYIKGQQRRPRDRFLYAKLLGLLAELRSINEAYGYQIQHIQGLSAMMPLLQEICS
Method in brief: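 Signal is reporter mRNA induction relative to DMSO, measured 24 h after dosing by RT-PCR with fluorescent primer extension and capillary electrophoresis. Human HepG2 liver cells carried transiently transfected chimeric NR-Gal4/GAL4-UAS reporter constructs.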

[14] = target: Steroid hormone receptor ERR1 (Homo sapiens) (UniProt P11474); test: ATG_ERRa_TRANS: Attagene TRANS-FACTORIAL HepG2 Assay for human Estrogen-Related Receptor alpha (ERRa) (AID 2282971; active means hit-call score of the fitted dose curve at least 0.9, where 1 is the maximum); conditions: HepG2 Attagene TRANS reporter, ERRa transactivation
Sequence of Steroid hormone receptor ERR1 (Homo sapiens) (P11474 whole entry, looked up, the tested form may be a part): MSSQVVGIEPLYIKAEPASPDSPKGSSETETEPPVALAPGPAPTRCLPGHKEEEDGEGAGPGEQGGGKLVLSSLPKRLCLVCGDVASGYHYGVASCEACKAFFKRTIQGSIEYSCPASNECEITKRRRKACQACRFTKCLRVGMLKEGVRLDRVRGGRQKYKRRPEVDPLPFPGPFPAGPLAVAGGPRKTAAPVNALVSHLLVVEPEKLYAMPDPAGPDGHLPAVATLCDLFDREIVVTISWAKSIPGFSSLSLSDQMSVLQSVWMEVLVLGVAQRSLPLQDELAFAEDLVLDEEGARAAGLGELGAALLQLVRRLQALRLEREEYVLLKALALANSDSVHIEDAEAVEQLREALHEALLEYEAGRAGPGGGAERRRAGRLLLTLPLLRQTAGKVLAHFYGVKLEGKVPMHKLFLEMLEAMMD
Method in brief: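 Reporter transcript induction was quantified by RT-PCR and capillary electrophoresis of FAM-labelled, HpaI-cut products after 24 h treatment of HepG2 cells carrying transiently transfected GAL4-UAS reporter units and an exogenous ERRa-Gal4 fusion; activity scored as increase over DMSO.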

[15] = target: X-box-binding protein 1 (Homo sapiens) (UniProt P17861); test: ATG_Xbp1_CIS: Attagene CIS-FACTORIAL HepG2 Assay for human X-box Binding Protein 1 (XBP1) (AID 2282972); conditions: HepG2 XBP1 cis-element reporter, Attagene multiplex; actives raise or lower the signal
Sequence of X-box-binding protein 1 (Homo sapiens) (P17861 whole entry, looked up): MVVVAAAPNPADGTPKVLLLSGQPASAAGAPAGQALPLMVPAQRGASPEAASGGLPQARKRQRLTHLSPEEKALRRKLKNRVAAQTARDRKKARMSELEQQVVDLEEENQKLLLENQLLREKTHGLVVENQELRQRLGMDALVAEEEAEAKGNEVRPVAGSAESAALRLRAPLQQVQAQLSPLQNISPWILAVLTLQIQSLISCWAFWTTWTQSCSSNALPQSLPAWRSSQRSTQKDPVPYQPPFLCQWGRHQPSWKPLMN
Method in brief: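 Reporter transcripts were quantified by RT-PCR with fluorescent primer extension and capillary electrophoresis after 24 h chemical exposure. Cells: transiently transfected HepG2 carrying cis-regulated reporter constructs; data fitted bidirectionally relative to DMSO.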

[16] = ATG_M_19_TRANS: Attagene TRANS-FACTORIAL HepG2 Assay for M19 Transcription Factor (Internal Marker) (AID 2282974; active means hit-call score of the fitted dose curve at least 0.9, where 1 is the maximum); conditions: HepG2 Attagene TRANS-FACTORIAL M19 internal marker reporter
Method in brief: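 Using RT-PCR and capillary electrophoresis, reporter mRNA from transiently transfected human HepG2 cells was quantified following 24 h exposure; activity was fitted in the positive direction against DMSO.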

[17] = ATG_GAL4_TRANS: Attagene TRANS-FACTORIAL HepG2 Assay for GAL4 (Internal Marker) (AID 2282976; active means hit-call score of the fitted dose curve at least 0.9, where 1 is the maximum); conditions: HepG2 Attagene TRANS GAL4 internal marker reporter
Method in brief: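 First, HepG2 cells were transfected with reporter units under GAL4-UAS control. Next, they were treated with chemical for 24 h. Finally, RNA was reverse-transcribed, PCR-amplified, FAM-labelled and resolved by capillary electrophoresis, with induction scored against DMSO.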

[18] = target: Estrogen-related receptor gamma (Homo sapiens) (UniProt P62508); test: ATG_ERRg_TRANS: Attagene TRANS-FACTORIAL HepG2 Assay for human Estrogen-Related Receptor gamma (ERRg) (AID 2282977; active means hit-call score of the fitted dose curve at least 0.9, where 1 is the maximum;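 further: hits increase reporter signal over DMSO so potencies reflect activators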); conditions: HepG2 Attagene TRANS reporter, ERRg transactivation
Sequence of Estrogen-related receptor gamma (Homo sapiens) (P62508 whole entry, looked up, the tested form may be a part): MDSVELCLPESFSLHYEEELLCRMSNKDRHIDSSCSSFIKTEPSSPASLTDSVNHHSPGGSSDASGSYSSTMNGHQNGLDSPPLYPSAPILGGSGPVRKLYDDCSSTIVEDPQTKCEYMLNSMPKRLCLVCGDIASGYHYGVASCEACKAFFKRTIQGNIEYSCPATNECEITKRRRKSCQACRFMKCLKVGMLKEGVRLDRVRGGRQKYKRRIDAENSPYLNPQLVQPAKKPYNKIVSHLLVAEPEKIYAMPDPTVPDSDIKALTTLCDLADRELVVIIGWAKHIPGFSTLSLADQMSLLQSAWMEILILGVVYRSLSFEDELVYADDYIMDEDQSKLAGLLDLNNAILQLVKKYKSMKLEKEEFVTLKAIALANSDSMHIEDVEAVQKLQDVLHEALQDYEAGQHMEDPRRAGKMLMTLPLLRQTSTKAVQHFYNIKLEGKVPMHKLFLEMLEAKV
Method in brief: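 Induction of reporter transcripts through a chimeric NR-Gal4 protein is quantified in transfected human HepG2 liver cells after 24 h chemical exposure, using RT-PCR with capillary electrophoresis detection and DMSO as baseline.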

[19] = ATG_PPRE_CIS: Attagene CIS-FACTORIAL HepG2 Assay for human Peroxisome Proliferator-activated Response Element (PPRE) (AID 2282958); conditions: HepG2 PPRE cis-element reporter, Attagene transcription factor profiling; actives raise or lower the signal
Method in brief: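 Measured endpoint: PPRE-controlled reporter mRNA, detected by RT-PCR and capillary electrophoresis fluorescence, from transiently transfected HepG2 cells 24 h after dosing. Curves fitted in both directions using DMSO baseline.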

[20] = target: Estrogen receptor (Homo sapiens) (UniProt P03372); test: ATG_ERa_TRANS: Attagene TRANS-FACTORIAL HepG2 Assay for human Estrogen Receptor alpha (ERa) (AID 2282970; active means hit-call score of the fitted dose curve at least 0.9, where 1 is the maximum); conditions: HepG2 Attagene TRANS ERa GAL4 reporter, mRNA
Sequence of Estrogen receptor (Homo sapiens) (P03372 whole entry, looked up, the tested form may be a part): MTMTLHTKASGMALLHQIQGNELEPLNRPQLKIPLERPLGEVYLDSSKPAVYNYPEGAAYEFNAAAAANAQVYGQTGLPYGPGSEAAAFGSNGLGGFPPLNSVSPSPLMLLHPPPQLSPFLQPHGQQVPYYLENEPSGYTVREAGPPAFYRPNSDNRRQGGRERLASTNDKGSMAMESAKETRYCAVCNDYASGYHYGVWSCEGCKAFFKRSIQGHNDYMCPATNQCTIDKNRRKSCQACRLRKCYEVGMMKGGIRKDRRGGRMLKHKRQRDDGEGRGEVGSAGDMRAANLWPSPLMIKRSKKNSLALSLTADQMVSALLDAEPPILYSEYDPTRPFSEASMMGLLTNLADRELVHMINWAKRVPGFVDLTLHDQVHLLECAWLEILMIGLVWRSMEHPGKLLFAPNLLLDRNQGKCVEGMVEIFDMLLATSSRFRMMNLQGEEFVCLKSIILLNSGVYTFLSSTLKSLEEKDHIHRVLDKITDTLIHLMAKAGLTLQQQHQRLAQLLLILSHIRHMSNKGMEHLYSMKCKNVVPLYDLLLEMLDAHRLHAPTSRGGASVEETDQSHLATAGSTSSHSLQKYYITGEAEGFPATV
Method in brief: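 Liver-derived HepG2 cells expressing chimeric nuclear receptor-Gal4 proteins from transient transfection were exposed for 24 hours. Gain of reporter mRNA signal versus DMSO, read by capillary electrophoresis of FAM-labelled PCR products, was recorded.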

Measured: AC50

OC[C@H]1O[C@@H]2O[C@H]3[C@H](O)[C@@H](O)[C@@H](O[C@H]4[C@H](O)[C@@H](O)[C@@H](O[C@H]5[C@H](O)[C@@H](O)[C@@H](O[C@H]6[C@H](O)[C@@H](O)[C@@H](O[C@H]7[C@H](O)[C@@H](O)[C@@H](O[C@H]8[C@H](O)[C@@H](O)[C@@H](O[C@H]9[C@H](O)[C@@H](O)[C@@H](O[C@H]1[C@H](O)[C@H]2O)O[C@@H]9CO)O[C@@H]8CO)O[C@@H]7CO)O[C@@H]6CO)O[C@@H]5CO)O[C@@H]4CO)O[C@@H]3CO
active: [2] 22.4 µM
not listed: [18] | [19] | [20]
inactive: all other assays above

CCN(CCC#N)c1ccc(N=Nc2ccc([N+](=O)[O-])cc2)cc1
not listed: [14] | [16] | [19] | [20]
inactive: all other assays above

CCOc1ccc(NC(=O)CC(C)=O)cc1
not listed: [14] | [17] | [19] | [20]
inactive: all other assays above

C[N+](C)(C)CCCCCC[N+](C)(C)C
not listed: [3] | [12] | [13] | [14] | [18] | [20]
inactive: all other assays above

O=C(Nc1ccc2c(O)c(N=Nc3ccc(N=Nc4ccc(S(=O)(=O)O)cc4)cc3)c(S(=O)(=O)O)cc2c1)c1ccccc1
not listed: [14] | [16] | [18] | [19]
inactive: all other assays above

NCC1CCCC(CN)C1 (stereo not drawn)
not listed: [3] | [5] | [8] | [16] | [18] | [20]
inactive: all other assays above

CCC1(C)NC(=O)NC1=O (stereo not drawn)
not listed: [3] | [8] | [9] | [13] | [14] | [18] | [20]
inactive: all other assays above

COc1ccccc1N=Nc1c(S(=O)(=O)O)cc2cc(S(=O)(=O)O)cc(NC(C)=O)c2c1O
active: [2] 25.7 µM
not listed: [18] | [19] | [20]
inactive: all other assays above

COC(CC(C)CCCC(C)(C)O)OC (stereo not drawn)
not listed: [3] | [9] | [13] | [14] | [18] | [20]
inactive: all other assays above

O=C(Nc1ccc2c(c1)Cc1ccccc1-2)C(F)(F)F
active: [2] 27.7 µM | [3] 17.5 µM | [12] 30.5 µM
not listed: [14] | [16] | [18] | [19] | [20]
inactive: all other assays above

O=C(O)c1cc(C(=O)O)cc([N+](=O)[O-])c1
not listed: [14] | [18] | [19] | [20]
inactive: all other assays above

COc1cc(Cl)c(OC)cc1N
active: [2] 62.4 µM
not listed: [3] | [9] | [13] | [14] | [18] | [20]
inactive: all other assays above

Cc1ccc(S(=O)(=O)Oc2ccc(N=Nc3ccc(-c4ccc(N=Nc5c(O)ccc6cc(S(=O)(=O)O)cc(S(=O)(=O)O)c56)c(C)c4)cc3C)cc2)cc1
active: [2] 4.91 µM | [11] 40.6 µM | [12] 14.1 µM
not listed: [3] | [5] | [20]
inactive: all other assays above

CC=Cc1ccc(OCC)c(O)c1
active: [2] 65.8 µM
not listed: [14] | [16] | [17] | [18] | [19] | [20]
inactive: all other assays above

Nc1c(S(=O)(=O)O)cc(Br)c2c1C(=O)c1ccccc1C2=O
active: [2] 22.4 µM | [3] 100 µM | [8] 100 µM | [12] 72.4 µM
not listed: [13] | [14] | [16] | [17] | [18] | [19]
inactive: all other assays above

CCCCCCCC(=O)OCCCCCC
active: [2] 28.2 µM
not listed: [17] | [18] | [19] | [20]
inactive: all other assays above

Oc1ccc2cc(SSc3ccc4cc(O)ccc4c3)ccc2c1
inactive: [4] | [7] | [9] | [10] | [11] | [13] | [17]
active: [1] 27.1 µM | [2] 6.48 µM | [3] 33.5 µM | [5] 75.2 µM | [6] 8.33 µM | [8] 26.6 µM | [12] 27.6 µM | [15] 40.2 µM
